Shown are actives, neighbours in structure and some others; about 2.5% of the full set was active somewhere.
p53ts 32C kill – kills p53ts cells at the permissive temperature | H1299-p53A138V at 32C, ATP luminescence viability, 24 h | Potency, µM (titrated, usually from 46.1 µM), for the others: at the highest dose activity change, negative = cytotoxicity, hits mostly cytotoxic | hit rate 0.93% among 130,000;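 also: 0% = DMSO and -100% = full killing by reference compound; nearly all actives have a fitted effect of over 55% in size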
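Viability by ATPlite luminescence after 24 h compound treatment (up to 46 uM) at the permissive 32C. Cells are H1299 carrying p53 A138V. Scale runs from DMSO basal to 100 uM tamoxifen as full kill; AC50 from Hill fits.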
FLuc inh – inhibitors of firefly luciferase; P08659; hit rate 2.2% among 72,000; Potency, µM (doses to about 57.1 µM), inactives show top-dose activity change, negative = inhibition, most hits filed as inhibitors; purified firefly luciferase, luminescence, 8 min; also: nearly all actives have a fitted effect of over 40% in size
Target sequence (P08659 whole entry, looked up): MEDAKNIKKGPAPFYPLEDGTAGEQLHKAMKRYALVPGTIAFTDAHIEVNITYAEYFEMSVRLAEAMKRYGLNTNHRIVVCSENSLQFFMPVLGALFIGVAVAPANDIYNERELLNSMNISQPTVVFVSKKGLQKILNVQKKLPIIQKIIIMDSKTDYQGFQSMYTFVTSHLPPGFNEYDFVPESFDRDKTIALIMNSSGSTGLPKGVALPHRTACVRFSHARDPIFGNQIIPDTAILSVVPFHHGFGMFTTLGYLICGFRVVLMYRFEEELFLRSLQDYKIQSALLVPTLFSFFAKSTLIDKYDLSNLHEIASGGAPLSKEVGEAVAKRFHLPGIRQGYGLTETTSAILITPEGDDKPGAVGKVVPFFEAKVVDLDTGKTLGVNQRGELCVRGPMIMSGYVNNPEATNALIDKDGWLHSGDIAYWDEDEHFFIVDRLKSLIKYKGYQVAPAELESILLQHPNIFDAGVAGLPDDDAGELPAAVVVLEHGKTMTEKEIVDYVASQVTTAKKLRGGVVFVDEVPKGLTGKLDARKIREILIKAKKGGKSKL
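Titration-based qHTS; buffer 50 mM imidazole pH 7.2, 50 mM KCl, 7 mM MgCl2, 10 uM ATP, 0.01% Tween 20, 0.05% BSA; luciferase/luciferin detector mix added after compound; 8 min, ambient; luminescence.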
p53ts 39C tox – cytotoxicity in p53ts cells at nonpermissive temperature; H1299-p53A138V viability at 39C, ATP luminescence, 24 h; Potency, µM (series often up to 46.1 µM), without a hit: at the highest dose activity change, negative = cell killing, hits mostly cytotoxic; hit rate 1.5% among 130,000; AID 902; also: nearly all actives have a fitted effect of over 55% in size
The depositor's hits bear a star; ! = a repeat was not active; [ ] = another dose, or the depositor's remark. Calls follow the shape of the dose curve; as a rule, active = well fitted curve in the direction sought with a large enough effect; inconclusive = small, poorly fitted or top-dose-only effect, or another doubt; inactive = no such curve, though single readings can be large; an effect the other way counts as inactive or inconclusive. Unless noted, % is scaled to controls: 0 for no effect and ±100 for the full control effect; potency is read from the fitted curve at half-maximal effect.

How did C[C@]12Cc3cn4c(nc3C=C1CC[C@H]1[C@@H]2CC[C@@]2(C)[C@H]1CC[C@@]2(O)C#N)nc1ccccc14 do in these assays?
p53ts 32C kill: inconclusive; FLuc inh: -3.1%; p53ts 39C tox: 14.1%

Results for CN1CCN(C(=O)COc2ccc(-c3nc4ccccc4s3)cc2)CC1 ?
p53ts 32C kill: 1µM*; FLuc inh: 0.794µM*; p53ts 39C tox: 0.794µM*

Results for NCCc1ccc(O)cc1 ?
p53ts 32C kill: -10.6%; FLuc inh: 2.8%; p53ts 39C tox: -4.1%

What do the screens show for `CC(C)(C)c1cc(C=C(C#N)C#N)cc(C(C)(C)C)c1O`?
p53ts 32C kill: 10µM*; FLuc inh: 0.1%; p53ts 39C tox: -23.2%

Results for C=CCN1CCc2cccc3c2[C@@H]1Cc1ccc(O)c(O)c1-3 ?
p53ts 32C kill: inconclusive; FLuc inh: -16.4%; p53ts 39C tox: inconclusive

How did Nc1ccccc1O.O.O=C(O)[C@H]1[O][Sb][O][C@H]1C(=O)O do in these assays?
p53ts 32C kill: 7.4%[9.22 µM]; FLuc inh: 2.1%[11.4 µM]; p53ts 39C tox: inconclusive

Results for Cc1cc(N2CCOCC2)nc2ccc(NC(=O)CCC(=O)N3CCC4(CC3)OCCO4)cc12 ?
p53ts 32C kill: -29.3%; FLuc inh: 12.6µM*; p53ts 39C tox: -27.0%

Results for O=c1cccc2n1C[C@H]1C[C@@H]2CN(CCO)C1 ?
FLuc inh: 1.5%[11.4 µM]

What do the screens show for `O=C(CCCN1CCC2(CC1)C(=O)N(CCc1ccc(N=C=S)cc1)CN2c1ccccc1)c1ccc(F)cc1`?
FLuc inh: 2.1%

How did CCOc1ccc(NC(=O)c2cccn(Cc3cccc(Cl)c3)c2=O)cc1 do in these assays?
p53ts 32C kill: 2.6%; p53ts 39C tox: -35.1%

What do the screens show for `COc1ccc(-c2cc(=O)c3cc(OCC(=O)OC(C)C)ccc3o2)cc1`?
p53ts 32C kill: 3.16µM*; p53ts 39C tox: 3.16µM*

Results for c1ccc(CCN2CCC(N3CCN(c4ccccc4)CC3)CC2)cc1 ?
p53ts 32C kill: -10.4%; FLuc inh: -1.3%; p53ts 39C tox: 8.2%

How did N#CS.N=C=S.N=C=S.[Cu].[NH2-].[NH2-].[NH2-].[NH2-].c1ccc2ncccc2c1 do in these assays?
p53ts 32C kill: 0.4%[9.22 µM]; FLuc inh: 2.5%[11.4 µM]; p53ts 39C tox: -0.6%[9.22 µM]

Results for CC1=C2C(=O)[C@@H]3[C@@H](CC=C4C[C@@H](O)CC[C@@]43C)[C@H]2CC[C@@]12O[C@H]1C[C@H](C)CN[C@H]1[C@@H]2C ?
p53ts 32C kill: -6.4%[9.22 µM]; FLuc inh: 3.8%[11.4 µM]; p53ts 39C tox: -0.3%[9.22 µM]

How did COC(=O)[C@H](N)CCCN=C(N)N[N+](=O)[O-] do in these assays?
p53ts 32C kill: -10.0%; FLuc inh: 0.4%; p53ts 39C tox: 9.9%

What do the screens show for `Cc1ccc(Cl)cc1Nc1nn2c(=O)c3ccc(C(=O)NCc4cccs4)cc3nc2s1`?
p53ts 32C kill: 12.6µM*; p53ts 39C tox: 15.8µM*

What do the screens show for `O=C(Nc1ccc2oc(-c3cccnc3)nc2c1)c1ccc(-c2cccc(Cl)c2)o1`?
p53ts 32C kill: 2.2%; p53ts 39C tox: 7.9%

Results for COc1cccc(NC(=O)c2ccc3c(=O)n4nc(Nc5ccccc5OC)sc4nc3c2)c1 ?
p53ts 32C kill: -9.8%; p53ts 39C tox: inconclusive

How did COc1ccc(C[C@@H]2NC[C@H](O)[C@H]2OC(C)=O)cc1 do in these assays?
FLuc inh: 0.7%[11.4 µM]

How did Fc1ccc(C(OCCN2CCN(CCCc3ccccc3)CC2)c2ccc(F)cc2)cc1 do in these assays?
p53ts 32C kill: inconclusive; FLuc inh: 1.6%; p53ts 39C tox: 31.6µM*!

Results for C[C@@H]1[C@H]2C=C[C@@H]1[C@@H](c1c3ccc(=O)c(O)c-3oc3c(O)c(O)ccc13)[C@@H]2C(=O)O ?
p53ts 32C kill: 6.2%[9.22 µM]; FLuc inh: -4.4%[11.4 µM]; p53ts 39C tox: 1.7%[9.22 µM]

Results for N#Cc1cc2c(nc1SCC(=O)Nc1ccc(F)c(Cl)c1)C1CCN2CC1 ?
p53ts 32C kill: -4.5%; p53ts 39C tox: 0.8%

Screens from PubChem.
